Publication PMC12136788
Positions count from the first letter of the chain named. Whole data set: some 24,000 sequences, median “enrichment r” near 0.99, cut for the highest 2% near 3.7. What follows is part of a selection rich in the highest values, with near analogues and random picks from the rest.

T1: UNK ZnF1-3 (human, UniProt Q9C0B0 31-174)
T1 sequence: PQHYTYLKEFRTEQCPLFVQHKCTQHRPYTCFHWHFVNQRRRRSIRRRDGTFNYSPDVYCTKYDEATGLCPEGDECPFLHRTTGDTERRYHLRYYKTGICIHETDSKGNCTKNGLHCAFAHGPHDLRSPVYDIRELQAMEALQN

B1: chr11:134117569:134117570:+_ENSG00000151502_ENST00000281187|hu_hu|motif|central (ssRNA)
RNA: GGGAGUUCUACAGUCCGACGAUCAGAAACAUGUAAACACUGCAGCUGCUUAAUUACAAGUUGCACUGCUUGAUUUAGUACCGGUGCACUCCCAGGUUUGGGGACCUUAAGAGAGGGGGACAGGAGCCUCCCCUCACUUUCACACAACAGAGGAUUGAGCAUCA
B2: chr18:65376317:65376318:+_ENSMUSG00000024589_ENSMUST00000163516|mus_hu|FALSE|FALSE (ssRNA)
RNA: GGGAGUUCUACAGUCCGACGAUCUUUCAUGCCAACAGGAAGCUAACCCUUUUCUAGAAAACGUUCUCCAAGCUCCCGUCCUAAUGCUGUGGCACUUUCUCUGACAUACUGAGAACACUCUGGGGUGGGGGUGUGUGUAUGCAACAACAGAGGAUUGAGCAUCA
B3: 56885736_56885856_9979_3pUTR_ENSMUSG00000055296_ENSMUST00000068792|mouse|control|control (ssRNA)
RNA: GGGAGUUCUACAGUCCGACGAUCAUCUUAUAUUGAUCUAGAUUUGACCACAGAUAAACCUUGUACUGCCUAGUCUUGUGUCAACUUGACACAGCUGGAGUUAUCACAGAGAAAGGAGCUUCAGUUGAGGAAAUGCCUCCAUGACAACAGAGGAUUGAGCAUCA
B4: chr13:31725248:31725249:-_ENSG00000120694_ENST00000320027|perfect_dup|motif|central (ssRNA)
RNA: GGGAGUUCUACAGUCCGACGAUCUUUGGAUUUUGCAUCCAAUUUGUACUUGGUUUUAAAUUCAGCACAAAAAUGUUCGGCGGGCUUCUCAUCAAAGUUCUUUCCUCCUAAGAAGGGAUCAAAAGCUGUGCCUAGAACCUUCAGCAACAGAGGAUUGAGCAUCA
B5: chr11:75578338:75578339:+_ENSMUSG00000020849_ENSMUST00000067664|perfect_dup|FALSE|FALSE (ssRNA)
RNA: GGGAGUUCUACAGUCCGACGAUCUUAAGAACUUUUGAAAACUGUUUAAAAAAAAAAAAAAAAAACCAACAGGGCAGGAACCUAAAUUCUGAGACCAAAUGUAAAAGUCAGAUUUGGUGGUUCUCAGUGACAAUGGGGAGUUUCCAACAGAGGAUUGAGCAUCA
B6: chr2:35037708:35037709:-_ENSMUSG00000026878_ENSMUST00000028238|mus_hu|FALSE|FALSE (ssRNA)
RNA: GGGAGUUCUACAGUCCGACGAUCCUGUUUUUACAACAGAGUUUUUUCUUUUUUUUUAAUUAAACCCAGUAAGAUGUACAGAAGACAAUGAGGCAGUAAAAAGUACUGCUUCCAACAGACAGAGGUGAAAGGUCAAAUGAGGGGCAACAGAGGAUUGAGCAUCA
B7: chr1:60041781:60041782:+_ENSMUSG00000041040_ENSMUST00000036540|mus_mus|motif|central (ssRNA)
RNA: GGGAGUUCUACAGUCCGACGAUCUUAAGGAGUGAAUCUCAACUUUACAAAUUUAGUAAUGGCAAGUUUACUUUAGUUUCCGGAAAGAAAACCUCAGGAUCUCAGUUCAAUCCCAGACAGAGAAAGCUCUCCAUGGGGCCACUGCAACAGAGGAUUGAGCAUCA
B8: chr11:75578338:75578339:+_ENSMUSG00000020849_ENSMUST00000067664|perfect_dup|motif|central (ssRNA)
RNA: B5 RNA with U82G, A83G
B9: chr13:99559765:99559766:-_ENSMUSG00000041685_ENSMUST00000040340|mus_mus|motif|central (ssRNA)
RNA: GGGAGUUCUACAGUCCGACGAUCCUGAACUUCCUUUAUUAAUUCCUGUAAUUUUCUAACAAGAUCCAAAUGACAAUUUGCGGAUUUCUCUGUAGAUGUUUUGAAUACAUCCCACAUUGGUGCAAAUGUUCCAAGUUGUGAAUACAACAGAGGAUUGAGCAUCA
B10: chr18:47247233:47247234:+_ENSMUSG00000042705_ENSMUST00000049388|mus_hu|motif|central (ssRNA)
RNA: GGGAGUUCUACAGUCCGACGAUCUUGUAUAUGGCUAUUUUCUUAAUUUUAUUCAUGUAAUUACCAAAGCUCUGUAUUCGGCGGAGGUACACAUCUUAUCUUGUAUCCAUGGACGCUCCUUGAUACAUUAUGGUAUCAUCCAGCCAACAGAGGAUUGAGCAUCA
B11: chr1:178670160:178670161:-_ENSMUSG00000057335_ENSMUST00000057037|mus_mus|FALSE|FALSE (ssRNA)
RNA: GGGAGUUCUACAGUCCGACGAUCCUGAGGCCUCGAGUCAACAGACCGACCGUUGUUUCCUUCUGGUGUUUUAGAAUGAACUAAUGGAGGUAUCUUUCGGAAGUUGAGACUUUCAUCAAAAACACGAUCAACCAACUCUUCUCUCAACAGAGGAUUGAGCAUCA
B12: 98562344_98563384_6126_CDS_ENSG00000196367_ENST00000456197|human|control|control (ssRNA)
RNA: GGGAGUUCUACAGUCCGACGAUCCCAUGCUCAUCACUGCCAGGCGCGUCUUCACCAGCUCCAGACUCAGCAUCACCAGCUCGCUUGUACCUGAGGUGGCUUCGGUGCUUCCUGACGCUGCCUGAGGGUUUAAAUGCUCCCGGACAACAGAGGAUUGAGCAUCA
B13: 33247490_33252972_1089_CDS_ENSG00000083642_ENST00000315596|human|control|control (ssRNA)
RNA: GGGAGUUCUACAGUCCGACGAUCCCUGCCCAAGUAGCACUGCCAAAGUGGCUUGUUUUGAGAAGCCAAUUCUGAAUCCUUUGCCCCAAACAUUUUUGCCAGUAGUUUAACAACUUGUAGGCGCUCCUCAUUAUCAUUGCUCUUCAACAGAGGAUUGAGCAUCA
B14: chr12:39756943:39756944:-_ENSG00000139116_ENST00000544797|hu_mus|hu_hu_hu_mus_False|1_18 (ssRNA)
RNA: GGGAGUUCUACAGUCCGACGAUCGGUUUGGCUGUUACCCCCAAGGGAAUCCUGCAAGAGUCUUGUCAGCUUAGAGUCUCUGUAAGGGACAUGGGUGGCUCUCUUGCUCUUGUCCCCCAAGGCACUUAUUACAUUCCCAAGUGCCAACAGAGGAUUGAGCAUCA
B15: chr2:224824363:224824364:+_ENSG00000135900_ENST00000258383|hu_mus|FALSE|FALSE (ssRNA)
RNA: GGGAGUUCUACAGUCCGACGAUCAGCUUCUUUCUCUAUGCCAAGGCUCUGACGUUUCGCCUCUUCGCUUUUGAUGUAGCAGCUAUUGAUAAAUGCAGUUUUGAGAAGGUCCAACGAAAAGGUUUCUUGUAAGCGAGAUCCAAACAACAGAGGAUUGAGCAUCA
B16: 64079182_64079302_4442_3pUTR_ENSMUSG00000025959_ENSMUST00000114086|mouse|control|control (ssRNA)
RNA: GGGAGUUCUACAGUCCGACGAUCCCCACAGCCAACAAAGGACUCUGAAGCAAGCAAGCACCAUCAUGGUAUCUCAGUGCGCCCUGCUCCAAGAGAGAUCAGGAGCAGAUCACAAAGACCUCACUGAUACAAAAGAGAAAUUACCAACAGAGGAUUGAGCAUCA
B17: chr1:82457952:82457953:+_ENSG00000117114_ENST00000335786|hu_mus|motif|central (ssRNA)
RNA: GGGAGUUCUACAGUCCGACGAUCAGCUUUGCUGAAACAAUUUACAUGUCAUUAGAACUUUACCAUAAAAUAAAUUAAUUACGGAAUAUAGCCAGAAGGAAUAUGGAAGAGUAAUAUUUCUGUUUUAUUUUAUUUUUAUUUUAUCAACAGAGGAUUGAGCAUCA
B18: chrX:12193597:12193598:+_ENSMUSG00000031007_ENSMUST00000033313|mus_mus|motif|central (ssRNA)
RNA: GGGAGUUCUACAGUCCGACGAUCACAAAGCUAGUCUCUUCUGAAAUCAACAUAGUAUUUUUAAUAAUUUUAAUAUCUCGGCGGAACCACACGGAUCACCAAACUUGCAGAAGAGAUUAAAAACAGCUAGCUUGCUAGUCAUAUCAACAGAGGAUUGAGCAUCA
B19: chr8:104081237:104081238:+_ENSG00000155097_ENST00000518738|hu_mus|motif|central (ssRNA)
RNA: GGGAGUUCUACAGUCCGACGAUCAACACACAGAAUUAUGCAUACCAUGAUAUCAAGGAGGAAAAUACCUCUUUAAAUAAACGGUUCGGUUUAUAAAUAAACUCUGAUUUUUUUCAGUACACAUUUACAGACCUGAUCAAUAAACAACAGAGGAUUGAGCAUCA
B20: chr10:111893599:111893600:+_ENSG00000148700_ENST00000277900|hu_hu|FALSE|FALSE (ssRNA)
RNA: GGGAGUUCUACAGUCCGACGAUCAUUCAGACAGAUAGCUGUUUAUGGUGAAUUAUAAUAAUACUUCAUGAGGGCAGAGCUAAUUAAAACUAGUAAUUGCUUAAAAUUCAAAGCCAUUUCUGGACAUAUAAAAUGAGAGAUGAACAACAGAGGAUUGAGCAUCA
B21: chr10:111893621:111893622:+_ENSG00000148700_ENST00000277900|hu_hu|motif|central (ssRNA)
RNA: GGGAGUUCUACAGUCCGACGAUCUAAUUCAGACAGAUAGCUGUUUAUGGUGAAUUAUAAUAAUACUUCAUGAGGGCAGAGCGGAUUAAAACUAGUAAUUGCUUAAAAUUCAAAGCCAUUUCUGGACAUAUAAAAUGAGAGAUGCAACAGAGGAUUGAGCAUCA
B22: 94906243_94906363_1931_3pUTR_ENSG00000149212_ENST00000536441|human|control|control (ssRNA)
RNA: GGGAGUUCUACAGUCCGACGAUCAAAUAAAACACAUCAUUGCACAUUACAGCCGCAAAAAACAAAAAAAAAAAAACAAACGGCUAAACUUUGACACUAGAGAACUGAAUAAUUUUUGAUGCUAUAUCACAAAUAGCUUCAAUGCAACAGAGGAUUGAGCAUCA
B23: chr4:136876768:136876769:-_ENSMUSG00000006699_ENSMUST00000051477|mus_hu|FALSE|FALSE (ssRNA)
RNA: GGGAGUUCUACAGUCCGACGAUCAAAAAAAAAAAAAAACACACACACACAAAAAUUUUUUUUUUGAAACAACAAAAAAAAAUAGUACUAAUCACUUUUCUGACAAUACAAUUACUCAAAAUUAACUAGUACUGGGAGGGGGAACAACAGAGGAUUGAGCAUCA

Each binder was assayed against T1, UNK ZnF1-3 (assay: nsRBNS (natural sequence RNA bind-n-seq); RBNS binding buffer (assumed for nsRBNS): 25 mM Tris pH 7.5, 150 mM KCl, 3 mM MgCl2, 0.01% Triton X-100, 500 ug/ml BSA, 20 U/ml SUPERase-In, 4 C; UNK is unkempt and MSI1 is Musashi-1; names of the RNAs are library labels; protein concentration not given here; high values mean tight binding).

| Binder | binding signal [enrichment R] |
| --- | --- |
| B1 | 0.758 |
| B2 | 0.949 |
| B3 | 1.28 |
| B4 | 1.17 |
| B5 | 4.7 |
| B6 | 1.64 |
| B7 | 0.919 |
| B8 | 5.06 |
| B9 | 0.623 |
| B10 | 1.03 |
| B11 | 1 |
| B12 | 0.681 |
| B13 | 0.879 |
| B14 | 0.497 |
| B15 | 1 |
| B16 | 1.03 |
| B17 | 3.79 |
| B18 | 1.81 |
| B19 | 0.25 |
| B20 | 4.42 |
| B21 | 4.04 |
| B22 | 6.07 |
| B23 | 3.42 |
